Results: PubChem BioAssay (NCATS)
Inconclusive results are not listed. A call without a number means that no potency is given here. Activity calls are given as the source filed them. Calls come from the whole dose curve; as a rule, active = well fitted inhibition curve with a large enough effect; inconclusive = small, poorly fitted or top-dose-only effect; inactive = no such curve, though single readings can be large or run the other way.

Legend:
[1] = test system: Zika virus NS2B-NS3 protease (unlinked complex); experiment: Primary screen GU Rhodamine qHTS for Zika virus inhibitors: Unlinked NS2B-NS3 protease assay (AID 1347159); note: nearly all actives have a fitted effect of over 60% in size; note: potency is the fitted concentration of half-maximal effect
Procedure, shortened: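 Noncovalent NS2B hydrophilic domain–NS3 protease domain complex (25 nM) preincubated 15 min at room temperature with compounds (up to 114 microM) in 10 mM Tris-HCl pH 8.0, 0.01% Tween 20; 1.5 microM Rhodamine110 substrate added, fluorescence change over 15 min fitted to Hill equation.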

[2] = test system: Zika virus NS2B-NS3 protease (linked construct); experiment: Primary screen NINDS Rhodamine qHTS for Zika virus inhibitors (AID 1347160); note: nearly all actives have a fitted effect of over 55% in size
Procedure, shortened: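 Purified linked NS2B-NS3 protease (NS2B hydrophilic domain joined to NS3 protease by flexible linker), 25 nM in 10 mM Tris-HCl pH 8.0, 0.01% Tween 20. Compounds titrated, 15 min preincubation at room temperature; 1.5 microM Rhodamine110 substrate, FITC fluorescence change over 15 min.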

Row | SMILES | Potency [1] | Potency [2]
1 | O=C(O)[C@H]1CCCC[C@H]1C(=O)N1CCc2ccccc2[C@H]1CN1C(=O)c2ccccc2C1=O | inactive | inactive
2 | CC1NC(=O)C(Cc2c[nH]c3ccccc23)NC1=O (stereo unspecified) | inactive | inactive
3 | C=CC(C)(C)O[C@@H]1O[C@H](CO[C@@H]2OC[C@](O)(CO)[C@H]2O)[C@@H](O)[C@H](O)[C@H]1O | inactive | inactive
4 | CCc1cc2c(=O)c(-c3nc4ccccc4s3)coc2c(CN2CCCCC2)c1O | 12.6 µM (active) | inactive
5 | COC(=O)C12C(=O)C(C)=C(O)C1(C)C(C)=CC1C34CCC(OC3=O)C(C)(C)C4CCC12C (stereo unspecified) | inactive | inactive
6 | N#Cc1ccc2[nH]c(O)c(-c3ccc(CN4CCOCC4)cn3)c2c1 | inactive | inactive
7 | COc1cc(C2Oc3c(O)cc(CCCO)cc3C2CO)ccc1O[C@H]1O[C@H](C)[C@@H](O)[C@H](O)[C@@H]1O (stereo partly specified) | inactive | inactive
8 | CC(C)N(C[C@H]1O[C@@H](n2cnc3c(N)ncnc32)[C@H](O)[C@@H]1O)C1CC(CCc2nc3ccc(C(C)(C)C)cc3[nH]2)C1 (stereo partly specified) | inactive | inactive
